Test results taken from PubChem BioAssay (EPA / NIEHS).
Inconclusive results are not listed. Some structures have more than one record in an assay (separate samples or runs), and their calls can disagree. Calls of active or inactive are those of the source. The calls were made as follows, unless noted: active = hit-call score of the fitted dose curve at least 0.9, where 1 is the maximum; inactive = score below 0.9.

Legend:
[1] = target: Retinoic acid receptor RXR-alpha (Homo sapiens) (UniProt P19793); assay: ATG_RXRa_TRANS: Attagene TRANS-FACTORIAL HepG2 Assay for human Retinoid X Receptor alpha (RXRa) (AID 2283012; active = hit-call score of the fitted dose curve at least 0.9, where 1 is the maximum)
Sequence of Retinoic acid receptor RXR-alpha (Homo sapiens) (P19793 whole entry, looked up, the tested form may be a part): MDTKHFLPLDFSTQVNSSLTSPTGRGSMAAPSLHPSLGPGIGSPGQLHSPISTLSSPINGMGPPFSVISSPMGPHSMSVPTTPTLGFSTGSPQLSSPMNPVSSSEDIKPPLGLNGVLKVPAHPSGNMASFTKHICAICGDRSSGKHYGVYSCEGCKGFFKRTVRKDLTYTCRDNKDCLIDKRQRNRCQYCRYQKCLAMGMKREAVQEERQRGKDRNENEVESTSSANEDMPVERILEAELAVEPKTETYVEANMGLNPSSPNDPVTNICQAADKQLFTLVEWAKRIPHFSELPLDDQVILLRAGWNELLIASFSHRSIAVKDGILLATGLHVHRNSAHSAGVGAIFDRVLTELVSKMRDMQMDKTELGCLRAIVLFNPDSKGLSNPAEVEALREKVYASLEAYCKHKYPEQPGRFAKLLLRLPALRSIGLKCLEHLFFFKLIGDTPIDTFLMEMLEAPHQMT
In short: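 TRANS format reporting activity of exogenous RXRa-Gal4 chimera in transiently transfected HepG2, 24 h exposure. Reporter transcripts quantified by RT-PCR with capillary electrophoresis, with gain of signal scored relative to DMSO.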

[2] = target: human Retinoid X Receptor beta (RXRb), RXRB (gene 6257) (UniProt P28702); assay: ATG_RXRb_TRANS: Attagene TRANS-FACTORIAL HepG2 Assay for human Retinoid X Receptor beta (RXRb) (AID 2283013; active = hit-call score of the fitted dose curve at least 0.9, where 1 is the maximum)
Sequence of human Retinoid X Receptor beta (RXRb), RXRB (gene 6257) (P28702 whole entry, looked up, the tested form may be a part): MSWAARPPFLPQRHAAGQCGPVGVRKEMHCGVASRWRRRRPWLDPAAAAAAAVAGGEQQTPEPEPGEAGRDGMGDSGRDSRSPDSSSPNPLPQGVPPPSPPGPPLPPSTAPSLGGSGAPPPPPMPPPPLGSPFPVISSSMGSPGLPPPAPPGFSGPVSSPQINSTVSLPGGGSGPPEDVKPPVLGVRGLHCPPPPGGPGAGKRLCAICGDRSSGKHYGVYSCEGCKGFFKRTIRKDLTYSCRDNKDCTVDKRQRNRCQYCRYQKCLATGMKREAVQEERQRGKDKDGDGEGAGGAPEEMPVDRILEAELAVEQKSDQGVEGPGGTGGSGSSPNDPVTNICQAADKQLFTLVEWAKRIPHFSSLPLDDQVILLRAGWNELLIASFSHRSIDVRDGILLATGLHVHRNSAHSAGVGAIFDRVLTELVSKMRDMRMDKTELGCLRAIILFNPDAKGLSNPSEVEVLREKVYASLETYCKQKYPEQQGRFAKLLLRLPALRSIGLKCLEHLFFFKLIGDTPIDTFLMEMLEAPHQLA
In short: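 Readout is reporter transcript induction after 24 h dosing. It is measured by RT-PCR of total RNA followed by fluorescent capillary electrophoresis. HepG2 liver cells carry transfected multiple reporter units driven by an exogenous RXRb-Gal4 fusion; activity is relative to DMSO.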

[3] = target: human Thyroid Receptor alpha (THRa1), THRA (gene 7067) (UniProt P10827); assay: ATG_THRa1_TRANS: Attagene TRANS-FACTORIAL HepG2 Assay for human Thyroid Receptor alpha (THRa1) (AID 2283014; active = hit-call score of the fitted dose curve at least 0.9, where 1 is the maximum)
Sequence of human Thyroid Receptor alpha (THRa1), THRA (gene 7067) (P10827 whole entry, looked up, the tested form may be a part): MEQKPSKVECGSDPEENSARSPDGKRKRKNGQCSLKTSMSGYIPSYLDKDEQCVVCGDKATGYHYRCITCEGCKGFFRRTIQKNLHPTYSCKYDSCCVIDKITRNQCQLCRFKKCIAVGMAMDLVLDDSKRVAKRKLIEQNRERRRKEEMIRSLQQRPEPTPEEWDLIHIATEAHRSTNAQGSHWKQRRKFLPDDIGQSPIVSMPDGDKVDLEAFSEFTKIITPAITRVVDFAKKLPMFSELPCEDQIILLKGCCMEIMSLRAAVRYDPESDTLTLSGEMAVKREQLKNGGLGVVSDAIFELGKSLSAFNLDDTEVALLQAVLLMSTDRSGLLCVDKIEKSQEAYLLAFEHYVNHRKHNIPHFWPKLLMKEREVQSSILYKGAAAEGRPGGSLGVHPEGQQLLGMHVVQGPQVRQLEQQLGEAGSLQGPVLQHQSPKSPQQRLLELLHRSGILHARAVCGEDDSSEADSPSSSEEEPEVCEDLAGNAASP
In short: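 Reporter transcript induction, read by capillary electrophoresis of 6-FAM-labelled RT-PCR products, reflects activity of a transfected THRa1-Gal4 fusion in HepG2 liver cells. Cells were dosed for 24 h; activity was fitted in the positive direction against DMSO.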

[4] = read-out: E-selectin (Homo sapiens) (UniProt P16581); assay: BSK_3C_Eselectin: BioMAP Diversity Plus: 3C Assay for Eselectin Biomarker Activity (AID 2283015); conditions: primary human endothelial cells (HUVEC); actives raise or lower the signal
In short: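 ELISA read-out of E-selectin on endothelial monolayers after 24 h chemical treatment. Human umbilical vein primary cells served as the system, with DMSO defining baseline activity for bidirectional fitting.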

[5] = read-out: Interleukin-1 alpha (IL1a), IL1A (gene 3552); assay: BSK_BE3C_IL1a: BioMAP Diversity Plus: BE3C Assay for Interleukin-1 alpha (IL1a) Biomarker Activity (AID 2283016); conditions: primary human bronchial epithelial cells; actives raise or lower the signal
In short: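 IL-1a measured by ELISA after 24 h treatment of human primary bronchial epithelial cells, with gain or loss of signal fitted versus DMSO. Parallel cultures stained with SRB gauge overt cytotoxicity.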

[6] = read-out: Monocyte Chemoattractant Protein-1 (MCP1), CCL2 (gene 6347); assay: BSK_3C_MCP1: BioMAP Diversity Plus: 3C Assay for Monocyte Chemoattractant Protein-1 (MCP1) Biomarker Activity (AID 2283017); conditions: primary human endothelial cells (HUVEC); actives raise or lower the signal
In short: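 ELISA read-out of MCP-1 from human umbilical vein endothelial cell cultures harvested 24 h post-dosing. Gain or loss of signal was fitted relative to DMSO.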

[7] = read-out: Monocyte Chemoattractant Protein-1 (MCP1), CCL2 (gene 6347); assay: BSK_4H_MCP1: BioMAP Diversity Plus: 4H Assay for Monocyte Chemoattractant Protein-1 (MCP1) Biomarker Activity (AID 2283018); conditions: primary human endothelial cells (HUVEC); actives raise or lower the signal
In short: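 ELISA of MCP-1 (CCL2) 24 h after chemical dosing of HUVEC in the BioMAP 4H system. Gain or loss versus DMSO fitted; parallel SRB staining (560 nm) tracked overt cytotoxicity.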

[8] = read-out: Human Leukocyte Antigen - DR isotype (HLADR), HLA-DRA (gene 3122); assay: BSK_3C_HLADR: BioMAP Diversity Plus: 3C Assay for Human Leukocyte Antigen - DR isotype (HLADR) Biomarker Activity (AID 2283019); conditions: primary human endothelial cells (HUVEC); actives raise or lower the signal
In short: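 ELISA readout of surface HLA-DR on human umbilical vein endothelium, taken 24 h after chemical treatment. Gain- and loss-of-signal were both fitted relative to DMSO.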

[9] = read-out: Interleukin-8 (IL8), CXCL8 (gene 3576); assay: BSK_3C_IL8: BioMAP Diversity Plus: 3C Assay for Interleukin-8 (IL8) Biomarker Activity (AID 2283020); conditions: primary human endothelial cells (HUVEC); actives raise or lower the signal
In short: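 IL-8 was measured by ELISA in HUVEC cultures 24 h after chemical dosing, with gain or loss of signal fitted relative to DMSO. Parallel SRB total-protein staining tracked overt cytotoxicity.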

[10] = read-out: Monokine induced gamma interferon (MIG), CXCL9 (gene 4283); assay: BSK_3C_MIG: BioMAP Diversity Plus: 3C Assay for Monokine induced gamma interferon (MIG) Biomarker Activity (AID 2283021); conditions: primary human endothelial cells (HUVEC); actives raise or lower the signal;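 as to AC50: MIG protein level measured by immunoassay in the treated endothelial cultures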
In short: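 ELISA measurement of MIG in human umbilical vein endothelial cells 24 h after treatment. Cytotoxicity tracked by SRB staining in parallel cultures; gain or loss of signal fitted relative to DMSO.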

Measured: AC50

Sequence of E-selectin (Homo sapiens) (P16581 whole entry, looked up): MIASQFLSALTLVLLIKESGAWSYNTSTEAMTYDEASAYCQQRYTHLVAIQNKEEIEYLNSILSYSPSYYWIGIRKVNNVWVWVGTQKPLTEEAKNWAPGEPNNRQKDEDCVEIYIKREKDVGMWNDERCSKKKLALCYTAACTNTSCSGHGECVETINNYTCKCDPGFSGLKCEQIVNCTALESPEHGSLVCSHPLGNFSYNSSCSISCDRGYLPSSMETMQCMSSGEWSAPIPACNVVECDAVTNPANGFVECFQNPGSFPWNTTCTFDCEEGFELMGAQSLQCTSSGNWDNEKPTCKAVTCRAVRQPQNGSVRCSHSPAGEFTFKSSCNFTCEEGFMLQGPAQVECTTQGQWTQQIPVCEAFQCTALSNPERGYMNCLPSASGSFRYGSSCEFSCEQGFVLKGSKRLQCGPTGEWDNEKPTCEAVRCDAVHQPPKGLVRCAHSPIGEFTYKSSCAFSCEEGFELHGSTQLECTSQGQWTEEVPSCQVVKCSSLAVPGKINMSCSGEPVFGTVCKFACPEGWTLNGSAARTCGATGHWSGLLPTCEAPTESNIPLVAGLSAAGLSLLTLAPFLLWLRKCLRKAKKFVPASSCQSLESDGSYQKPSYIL

CCNc1nc(Cl)nc(NC(C)C)n1
inactive: all assays above

CCOC(=O)C(Cl)Cc1cc(-n2nc(C)n(C(F)F)c2=O)c(F)cc1Cl (centres undefined)
active: [8] 9.55 µM
inactive: all other assays above

Cc1ccc(-c2c(Cl)nc(C#N)n2S(=O)(=O)N(C)C)cc1
inactive: [1] | [3] | [5] | [10]
active: [4] 15.8 µM | [6] 26.3 µM | [7] 20 µM | [8] 20 µM | [9] 15.8 µM

COc1nc(NC(C)C)nc(NC(C)C)n1
not listed: [2]
inactive: all other assays above

CC1COC(Cn2cncn2)(c2ccc(Oc3ccc(Cl)cc3)cc2Cl)O1 (centres undefined)
active: [4] 24.8 µM | [5] 36 µM | [6] 36.8 µM | [7] 15.3 µM | [8] 30.3 µM | [9] 28.6 µM | [10] 33.4 µM
inactive: [1] | [2]

CC(Oc1ccc(Cl)cc1Cl)C(=O)O (centres undefined)
not listed: [3]
inactive: all other assays above

Cc1c(F)c(F)c(COC(=O)C2C(/C=C(\Cl)C(F)(F)F)C2(C)C)c(F)c1F (centres undefined)
active: [4] 12 µM | [8] 14.8 µM
not listed: [1] | [3]
inactive: all other assays above

C#CCOS(=O)OC1CCCCC1Oc1ccc(C(C)(C)C)cc1 (centres undefined)
active: [4] 1.13 µM | [5] 30.3 µM | [6] 10.9 µM | [7] 10.1 µM | [8] 6.28 µM | [9] 7.04 µM | [10] 20 µM
inactive: [1] | [3]

CNC(=O)ON=CC(C)(C)SC
not listed: [2] | [3]
inactive: all other assays above

N#CC(CCc1ccc(Cl)cc1)(Cn1cncn1)c1ccccc1 (centres undefined)
not listed: [3]
inactive: all other assays above

CCON=C(CC)C1=C(O)CC(c2c(C)cc(C)cc2C)CC1=O (centres undefined)
not listed: [1] | [3]
inactive: all other assays above

CC(C)(C)c1ccc(CSc2cnn(C(C)(C)C)c(=O)c2Cl)cc1
active: [4] 3.97 µM | [6] 10.4 µM | [7] 0.221 µM | [8] 3.97 µM | [9] 7.27 µM
inactive: [1] | [2] | [5] | [10]

CNC(=S)S
active: [4] 12.8 µM | [8] 20 µM
not listed: [3]
inactive: all other assays above

C=CCC1=C(C)[C@@H](OC(=O)[C@@H]2[C@@H](C=C(C)C)C2(C)C)CC1=O
active: [4] 31.2 µM | [6] 32 µM | [7] 23.4 µM | [8] 34.4 µM | [9] 35.4 µM
inactive: [1] | [5] | [10]

CCOc1cc(Oc2ccc(C(F)(F)F)cc2Cl)ccc1[N+](=O)[O-]
active: [7] 11.5 µM | [8] 3.32 µM
not listed: [1] | [2]
inactive: all other assays above

O=C(O)COc1nc(Cl)c(Cl)cc1Cl
not listed: [1] | [3]
inactive: all other assays above

COC(=O)C(C)Oc1ccc(Oc2ccc(Cl)cc2Cl)cc1 (centres undefined)
inactive: [1] | [2] | [4] | [5] | [6] | [7] | [8] | [9] | [10]
active: [6] 25.4 µM | [8] 13.8 µM

Cc1cc(Cl)ccc1OCC(=O)O
not listed: [1] | [2]
inactive: all other assays above

CCc1nn(C)c(C(=O)NCc2ccc(C(C)(C)C)cc2)c1Cl
active: [3] 0.157 µM | [4] 20 µM | [5] 20 µM | [6] 28.4 µM | [7] 20 µM | [8] 17.3 µM | [9] 20 µM | [10] 34 µM

CN(C)C(=S)SSC(=S)N(C)C
inactive: [1] | [2]
active: [4] 30.5 µM | [5] 9.3 µM | [6] 30.9 µM | [7] 24 µM | [8] 14.9 µM | [9] 31.7 µM | [10] 33.6 µM

COc1nc(C)nc(NC(=O)NS(=O)(=O)c2ccccc2Cl)n1
not listed: [3]
inactive: all other assays above

CS/C(C)=N/OC(=O)N(C)SN(C)C(=O)O/N=C(\C)SC
active: [4] 30 µM | [6] 29.6 µM | [7] 29.3 µM | [8] 15.8 µM | [9] 29.7 µM | [10] 35.1 µM
inactive: [1] | [5]

CC(C)Oc1cc(-n2nc(C(C)(C)C)oc2=O)c(Cl)cc1Cl
inactive: [1] | [3] | [5] | [10]
active: [4] 29.2 µM | [6] 30.7 µM | [7] 25.8 µM | [8] 29.7 µM | [9] 29 µM

COP(N)(=O)SC (centres undefined)
not listed: [3]
inactive: all other assays above

CCNc1nc(Cl)nc(NCC)n1
not listed: [3]
inactive: all other assays above

CCCCNC(=O)n1c(NC(=O)OC)nc2ccccc21
active: [6] 10 µM | [8] 13.7 µM
not listed: [3]
inactive: all other assays above

COP(=S)(OC)Oc1nc(Cl)c(Cl)cc1Cl
active: [4] 35.2 µM
not listed: [3]
inactive: all other assays above

COC(=O)c1ccccc1C(=O)OC
not listed: [1] | [2] | [3]
inactive: all other assays above

CC1=C(C(=O)Nc2ccccc2)SCCO1
active: [8] 10.6 µM
not listed: [1]
inactive: all other assays above
